Mito fusion act – blocks mitochondrial division or promotes mitochondrial fusion; S. cerevisiae fusion-defective mutant growth rescue, CellTiterGlo 48 h; Potency, µM (highest dose often 46.1 µM), for inactives: top-dose growth rescue (activation), usual class: activators; 0.23% of 320,000 active; further: % of control where 0% means no effect; nearly all actives have a fitted effect of over 45% in size
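S. cerevisiae fusion-defective temperature-sensitive mutants (e.g. fzo1-1, mgm1-5) grown 48 h at 37C in YPEG (ethanol/glycerol non-fermentable) medium with 23 nl compound per well; growth rescue read as CellTiterGlo luminescence.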
TDP-43 yeast inh – rescues yeast growth from TDP-43 toxicity. Potency, µM (titrated, usually from 46.1 µM), inactives show at the top dose growth rescue (activation), hits mostly activators. TDP-43 expressing yeast growth rescue, BacTiter-Glo, 24 h. 1.8% of 410,000 active. AID 652104; further: % of control where 0% means no effect; nearly all actives have a fitted effect of over 50% in size
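Readout is BacTiter-Glo luminescence of cell growth, so inhibitors register as activators. TDP-43-expressing yeast at OD600=0.02 in galactose medium, after raffinose pregrowth to mid-log, were incubated with compound for 24 hr at 30 deg C.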
aSyn yeast inh – inhibitors of alpha-synuclein toxicity in yeast. Yeast expressing alpha-synuclein, growth rescue, BacTiter-Glo, 24 h. Potency, µM (doses to about 46.1 µM), for inactives: top-dose growth rescue (activation), hits mostly activators. 0.14% of 370,000 active; further: % of control where 0% means no effect; nearly all actives have a fitted effect of over 65% in size
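Rescue of yeast growth: cells expressing toxic alpha-synuclein, induced in galactose at OD600 0.02, incubated with compound 24 h at 30 C. ATP luminescence quantified growth; inhibitors of toxicity appear as activators.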
Abeta rescue – compounds reversing amyloid beta toxicity in yeast; 0.063% of 410,000 active; yeast expressing A-beta42, growth rescue, OD600, 48 h; response scale: 0% DMSO, 100% iron-clioquinol control; Potency, µM (top dose mostly 46.1 µM), usual class: activators; AID 1347071; further: nearly all actives have a fitted effect of over 55% in size
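Yeast growth medium received pinned compounds, then yeast cells expressing toxic A-beta were added; plates incubated at 30 C for 48 hr. Growth read as absorbance at 600 nm, normalized to DMSO and equimolar FeCl3 plus clioquinol controls.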
FUS suppressor – FUS proteinopathy suppression in yeast; Potency, µM (top dose mostly 76.6 µM), hits mostly activators; 0.24% of 390,000 active; AID 1347120; S. cerevisiae FUS-expressing, growth rescue, OD600, 24 h;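 further: plate controls were DMSO vehicle for no effect and reference control for full effect; nearly all actives have a fitted effect of over 55% in size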
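S. cerevisiae expressing FUS from galactose induction served as the toxicity model. Growth after 24hr at 30C, read as absorbance at 600 nm, indicates suppression of toxicity; compounds dosed at several concentrations.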
The depositor's hits bear a star; i = inactive; ? = inconclusive; . = no result shown; ! = not active in a repeat. The list is not random: actives were taken first. Their share in the collection is about 2.2%. The call rests on the fitted dose curve; in most records, active means well fitted curve in the direction sought with a large enough effect; inconclusive means small, poorly fitted or top-dose-only effect, or another doubt; inactive means no such curve, though single readings can be large; an effect the other way counts as inactive or inconclusive. Potency means the concentration at half of the fitted maximal effect.

SMILES	Mito fusion act	TDP-43 yeast inh	aSyn yeast inh	Abeta rescue	FUS suppressor
COc1ccc(-c2nn(C)c3sc(C(=O)N4CCN(c5ccccc5F)CC4)cc23)cc1OC	.	20µM*	.	i	i
Cc1cc(N/N=C/c2cccc([N+](=O)[O-])c2)nc(-n2nc(C)cc2C)n1	-14.6%	13.8%	-5.9%	i	i
CC/C(O)=C1\C(=O)CC(C)(C)CC1=Nc1ccccc1C	11.2µM*	22.0%	5.2%	i	i
CCc1cccc(Nc2ncnc3onc(-c4ccc(F)cc4)c23)c1	.	?	.	i	i
C=CCC[C@H](Cc1ccc(F)cc1)C(=O)OC[C@@H](C)NC(=O)[C@@H](CC=C)CC(=O)N[C@@H](CO)Cc1ccccc1	.	20.1%	-3.5%	i	i
N#Cc1c(-c2ccc([N+](=O)[O-])cc2)nc2n(c1=O)CCS2	?	4.4%	-3.3%	i	i
CCCCCCN1C[C@@H](n2cc(COC(=O)c3ccccc3)nn2)[C@H](O)C[C@@H]1c1ccccc1	.	19.3%	25.1µM*	i	i
Cc1ccccc1NC(=O)COc1ccccc1C	3.0%	0.0%	-7.5%	i	i
CCOC(=O)c1cc(C)n(CC2CCC(C(=O)Nc3cccc(C)c3)CC2)c1C (stereo not drawn)	.	14.3%	.	i	?
CCOc1ccc(/C=C(\C#N)C(=O)c2c(C)[nH]c3ccccc23)cc1OC	-1.2%	20µM*	-19.5%	i	i
CC(=O)c1cccc(NC(=O)c2nc(-c3ccccc3)n(-c3cccc(Cl)c3)n2)c1	.	35.5µM*	.	i	?
CCN(CC)C(=O)CSc1nc(N)c(C(=O)Nc2ccc(OC)cc2)s1	-5.8%	27.3%	-4.2%	i	.
CC(=O)NC(Cc1ccc(O)cc1)C(=O)NCC(N)C(=O)c1ccccc1 (stereo not drawn)	.	.	-3.2%	.	.
COc1ccc([N+](=O)[O-])cc1NC(=O)CSCc1ccccc1C	24.9%	12.6µM*	5.3%	i	.
Cn1nc(-c2cccnc2)nc2c(=O)n(C)c(=O)nc1-2	.	.	15.1%	.	.
COc1cc(Cl)c(C)cc1NC(=O)c1cc(CN2CCOCC2)on1	.	5.1%	.	i	i
Cc1cc(C)cc(NC(=O)CCN2C(=O)c3ccccc3Sc3ncccc32)c1	.	-14.6%	.	i	i
Cc1nc2ccccc2c2nc3ccccc3n12	-3.0%	12.6µM*	?	i	i
CCN(c1cccc(C)c1)S(=O)(=O)c1nnc(NC(=O)c2ccccc2Cl)s1	.	24.5%	.	i	i
COC(=O)N1C(=O)[C@](c2ccccc2)(C2CCCC2)N1C(=O)OC	-0.5%	14.1µM*	2.3%	i	i
CCOC(=O)c1c(N)sc2c1CCC(CC)C2 (stereo not drawn)	6.4%	10.3%	7.4%	?	i
CCN(CC)c1nc(-c2ccccc2)ncc1S(=O)(=O)c1ccc(C)cc1	-2.8%	23.7%	4.0%	i	i
CCOC(=O)C1C(=O)C=C(c2ccc([N+](=O)[O-])cc2)CC1c1ccccc1 (stereo not drawn)	?	20µM*	8.6%	i	i
CCn1nc(C)c2c(-c3ccccc3)cc(=O)n(C(C)C(=O)NCCc3ccc(OC)c(OC)c3)c21 (stereo not drawn)	.	15.8µM*	.	i	i
CSc1ncccc1C(=O)OCC(=O)NCCCc1ccccc1	.	17.8µM*	1.3%	i	i
SMILES	Mito fusion act	TDP-43 yeast inh	aSyn yeast inh	Abeta rescue	FUS suppressor
CCOc1ccccc1NC(=O)c1cccc2ccccc12	-2.7%	7.94µM*	-0.8%	i	i
CC(C)(C)OC(=O)NCCCCCc1nnc(SCc2ccccc2F)o1	3.6%	?	6.3%	i	i
CCc1cc2c(SC(C)C(=O)NC3CCCC3)ncnc2s1 (stereo not drawn)	.	35.5µM*	12.0%	i	i
Nc1nc2ccc(Oc3ccccc3)cc2s1	19.7%	11.2µM*	-11.9%	i	.
C=CCN1C(=O)/C(=C/c2ccc(O)c(OC)c2)S/C1=N/c1nccs1	?	22.4µM*	12.6%	i	.
COc1ccc(Cl)cc1NC(=O)c1cc(S(=O)(=O)N2CCc3ccccc32)cn1C	.	7.9%	.	i	i
C=CCC[C@H](Cc1ccc(F)cc1)C(=O)OC[C@@H](C)NC(=O)[C@@H](CC=C)CC(=O)N[C@H](CO)Cc1ccccc1	.	-1.6%	-2.5%	i	25.1µM*
CCOc1ccc(/C=C/c2nc(C#N)c(N3CCCCC3)o2)cc1	.	?	.	?	i
Clc1cccc(-c2cc3nc4c(c(NCc5ccco5)n3n2)CCCC4)c1	-17.0%	?	-47.4%	i	i
CC(=O)Nc1nc2ccc(Br)cc2s1	9.6%	12.6µM*	-18.3%	i	i
O=C(CNC(=O)C1CCCCC1)OCC(=O)c1ccccc1	.	.	2.5%	.	.
Cc1ccccc1CNC(=O)c1ccc2ccccc2n1	?	15.8µM*	11.9%	i	i
Cn1cc(Cl)c(/C(N)=N/OC(=O)c2ccccc2C(F)(F)F)n1	7.0%	20µM*	3.2%	i	i
S=C(NCCc1ccccc1)NCCc1ccccc1	17.8%	22.1%	-0.2%	i	.
CCOC(=O)C1=C(C)N(CC(C)C)C(=O)/C1=C\c1ccc(OCC(=O)Nc2ccccc2)cc1	-2.3%	17.8µM*	4.9%	i	i
Oc1ccccc1N1CCN(c2ncnc3scc(-c4ccc(F)cc4)c23)CC1	?	22.4µM*	16.2%	i	?
COc1ccc([C@H]2CC(=O)C=C(c3cc(F)ccc3F)C2)cc1OC	?	22.4µM*	7.2%	i	i
CCc1ccc(NC(=O)c2cc(C)nn2-c2ccccc2)cc1	-18.4%	15.8µM*	-0.7%	i	i
COc1ccc([N+](=O)[O-])cc1NC(=O)Nc1ccccc1	1.2%	-3.7%	15.1%	i	i
O=C1OCCN1C(=O)[C@H]1[C@H](c2ccc(Cl)cc2)C(c2ccc(F)cc2)=NN1c1ccc(Br)cc1	.	-22.7%	10µM*	i	?
CN(C)/C=C(\C#N)c1nc2ccccc2[nH]1	-1.3%	-10.9%	-3.9%	i	i
COc1cc(NC(=O)c2nnn(CC(=O)Nc3ccccc3)c2N)cc(OC)c1	.	20.3%	.	i	i
CCc1ccc(NC(=O)CC2C(=O)N(c3cccc(OC)c3)C(=O)N2C2CCCC2)cc1 (stereo not drawn)	.	-19.4%	.	i	?
Nc1nc2ccc(OC(F)(F)F)cc2s1	3.26µM*!	12.6µM*	.	i	i
COc1ccc(C(O)c2nc(-c3cccc(C(F)(F)F)c3)cs2)cc1 (stereo not drawn)	.	22.4µM*	11.5%	i	?
COc1cc(Nc2nc(SCc3ccccc3Cl)nc3ccccc23)cc(OC)c1	.	20µM*	.	i	?

From PubChem
